Records with an inconclusive call do not appear. The source made the active and inactive calls. Calls follow the shape of the dose curve; as a rule, active = well fitted cell-killing curve with a large enough effect; inconclusive = small, poorly fitted or top-dose-only effect; inactive = flat fitted curve, though single readings scatter.

Data on 24 compounds can be found in PubChem BioAssay (NCATS).
Also: nearly all actives have a fitted effect of over 35% in size.
Potency is read from the fitted curve at half-maximal effect.

The nature of one assay: Quantitative highthroughput screen to assess conditional lethalithy of P12 Ichikawa cells grown in RPMI1640 with dialyzed fetal bovine serum (RPMI+ds) (AID 1963880).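 As to viability: 100% = DMSO wells and 0% = empty wells on each plate.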 To be noted: ATP luminescence, 48 h; Potency: P12-Ichikawa viability; series mostly up to 45.8 µM; viability: at the top concentration. A digest of the protocol:
(§1)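 Each medium arm—HPLM with 10% dialyzed FBS, or RPMI1640 with 5 mM glucose and 10% untreated or dialyzed FBS—was screened against an 11-point, 3-fold compound titration for 48 h at 37 °C, with CellTiter-Glo luminescence as endpoint.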
Turning to `COc1cc2c(cc1OC)[C@@H]1Cc3ccc(OC)c(OC)c3CN1CC2`, the viability (in general, a read-out of living cells in per cent, often relative to untreated cells) is 81.4% (inactive).

As to `CCC(=O)NC[C@H](Cc1ccc(OCCc2nc(-c3ccccc3)oc2C)cc1)NC(C)=CC(=O)c1ccc(C(F)(F)F)cc1`, the Potency is 16.6 µM (active).

Turning to `CCOc1ccccc1N=Nc1c(C)[nH]n(-c2nc(-c3ccccc3)cs2)c1=O`, the “viability” value was 96.3% (inactive).

As for `CO[C@@H]1[C@@H](O)[C@H](O)[C@@H](n2c3c(Cl)cccc3c3c4c(c5c6cccc(Cl)c6[nH]c5c32)C(=O)NC4=O)O[C@@H]1CO`, the Potency is 0.264 µM (active).

As for `N#CC(=C(N)Sc1ccccc1N)C(C#N)=C(N)Sc1ccccc1N`, the “viability” value is 88.9% (inactive).

As to `C[C@]12C=CC(=O)C=C1CC[C@@H]1[C@@H]2[C@@H](O)C[C@@]2(C)[C@@H]1CC[C@]2(O)C(=O)CO`, the Potency was 7.43 µM (active).

As for `COc1nccc(-c2c(-c3ccc(F)cc3)ncn2C2CCNCC2)n1`, the “viability” value is 84.7% (inactive).

As to `COC(=O)C=CC(=O)OC`, the Potency is 1.48 µM (active).

Regarding `CC(C)OC(=O)[C@H](C)N[P@](=O)(OC[C@H]1O[C@@H](n2ccc(=O)[nH]c2=O)[C@](C)(F)[C@H]1O)Oc1ccccc1`, the Potency is 4.69 µM (active).

Turning to `CC(C)n1c(C=C[C@H](O)C[C@H](O)CC(=O)O)c(-c2ccc(F)cc2)c2ccccc21`, the Potency is 4.69 µM (active).

As for `OC[C@H]1O[C@@H](Oc2cc(O)cc(C=Cc3ccc(O)cc3)c2)[C@H](O)[C@@H](O)[C@H]1O`, the “viability” value was 91.6% (inactive).

In the case of `COc1cc(OC)c(C=CS(=O)(=O)Cc2ccc(OC)c(NCC(=O)O)c2)c(OC)c1`, the Potency is 0.166 µM (active).

Take `NC1=N[C@@]2(c3cc(NC(=O)c4ccc(F)cn4)ccc3F)COC[C@@H]2CS1`: the Potency is 3.32 µM (active).

As for `COc1cc(CNC(=O)CCCCC=CC(C)C)ccc1O`, the Potency was 0.418 µM (active).

Consider `C=CCc1ccc(O)c(-c2ccc(O)c(CC=C)c2)c1`, for which the Potency was 0.526 µM (active).

`CC(C)N(CC[C@H](c1ccccc1)c1cc(CO)ccc1O)C(C)C`: the “viability” value is 109% (inactive).

In the case of `CO[C@H]1O[C@@H]2O[C@@]3(C)CC[C@@H]4[C@@H](C)CC[C@@H]([C@H]1C)[C@@]24OO3`, the Potency was 14.8 µM (active).

`CCCCCN=C(N)NN=Cc1c[nH]c2ccc(OC)cc12`: the Potency was 14.8 µM (active).

In the case of `CCOC1OC(=O)C[C@H]1NC(=O)[C@@H]1CCCN1C(=O)[C@@H](NC(=O)c1ccc(N)c(Cl)c1)C(C)(C)C` (stereo not given in full), the Potency is 3.32 µM (active).

On to `Cc1[nH]c(C=C2C(=O)Nc3ccc(S(=O)(=O)N(C)c4cccc(Cl)c4)cc32)c(C)c1C(=O)N1CCN(C)CC1`, for which the Potency was 14.8 µM (active).

In the case of `CCNC(=O)CCCC=CC[C@@H]1[C@H](C=CC(O)CCc2ccccc2)[C@@H](O)C[C@@H]1O` (stereo not given in full), the “viability” value was 91.3% (inactive).

A short description of a further assay: Quantitative highthroughput screen to assess conditional lethalithy of P12 Ichikawa cells grown in RPMI1640 with untreated serum (RPMI+s) (AID 1963881).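 As to viability: 100% = DMSO wells and 0% = empty wells without cells.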 The following applies: ATP luminescence, 48 h; Potency: viability; series mostly up to 45.8 µM; viability: at the top concentration. A digest of the protocol: as §1
With `CC1=C(C(=O)Nc2cc3cn[nH]c3cc2F)C(c2ccc(C(F)(F)F)cc2)CC(=O)N1` (stereo not given), the Potency was 10.5 µM (active).

Regarding `COc1cc2c(cc1OC)[C@@H]1Cc3ccc(OC)c(OC)c3CN1CC2`, the “viability” value was 78.5% (inactive).

For `CCC(=O)NC[C@H](Cc1ccc(OCCc2nc(-c3ccccc3)oc2C)cc1)NC(C)=CC(=O)c1ccc(C(F)(F)F)cc1`, the Potency was 16.6 µM (active).

For the compound `CCOc1ccccc1N=Nc1c(C)[nH]n(-c2nc(-c3ccccc3)cs2)c1=O`, the “viability” value is 97.5% (inactive).

`Cc1ccc(C2=Nc3ccc(Cl)cc3OC2)cc1`: the Potency was 20.9 µM (active).

For the compound `CO[C@@H]1[C@@H](O)[C@H](O)[C@@H](n2c3c(Cl)cccc3c3c4c(c5c6cccc(Cl)c6[nH]c5c32)C(=O)NC4=O)O[C@@H]1CO`, the Potency was 0.235 µM (active).

With `N#CC(=C(N)Sc1ccccc1N)C(C#N)=C(N)Sc1ccccc1N`, the “viability” value was 82.3% (inactive).

`Clc1ccc2ncc(-c3cccc(NC4CNC4)n3)n2c1`: the Potency is 23.5 µM (active).

Turning to `C[C@]12C=CC(=O)C=C1CC[C@@H]1[C@@H]2[C@@H](O)C[C@@]2(C)[C@@H]1CC[C@]2(O)C(=O)CO`, the Potency was 6.62 µM (active).

For the compound `COc1nccc(-c2c(-c3ccc(F)cc3)ncn2C2CCNCC2)n1`, the “viability” value is 94.2% (inactive).

`COC(=O)C=CC(=O)OC`: the Potency was 2.64 µM (active).

Regarding `CC(C)OC(=O)[C@H](C)N[P@](=O)(OC[C@H]1O[C@@H](n2ccc(=O)[nH]c2=O)[C@](C)(F)[C@H]1O)Oc1ccccc1`, the Potency is 6.62 µM (active).

Regarding `CC(C)n1c(C=C[C@H](O)C[C@H](O)CC(=O)O)c(-c2ccc(F)cc2)c2ccccc21`, the Potency is 4.69 µM (active).

`OC[C@H]1O[C@@H](Oc2cc(O)cc(C=Cc3ccc(O)cc3)c2)[C@H](O)[C@@H](O)[C@H]1O`: the “viability” value is 87.7% (inactive).

Consider `COc1cc(OC)c(C=CS(=O)(=O)Cc2ccc(OC)c(NCC(=O)O)c2)c(OC)c1`, for which the Potency was 0.235 µM (active).

Take `NC1=N[C@@]2(c3cc(NC(=O)c4ccc(F)cn4)ccc3F)COC[C@@H]2CS1`: the Potency is 1.66 µM (active).

On to `COc1cc(CNC(=O)CCCCC=CC(C)C)ccc1O`, for which the Potency is 0.833 µM (active).

Take `C=CCc1ccc(O)c(-c2ccc(O)c(CC=C)c2)c1`: the Potency was 1.05 µM (active).

In the case of `CC(C)N(CC[C@H](c1ccccc1)c1cc(CO)ccc1O)C(C)C`, the “viability” value was 105% (inactive).

For `CO[C@H]1O[C@@H]2O[C@@]3(C)CC[C@@H]4[C@@H](C)CC[C@@H]([C@H]1C)[C@@]24OO3`, the Potency is 16.6 µM (active).

On to `CCCCCN=C(N)NN=Cc1c[nH]c2ccc(OC)cc12`, for which the Potency was 13.2 µM (active).

`CCOC1OC(=O)C[C@H]1NC(=O)[C@@H]1CCCN1C(=O)[C@@H](NC(=O)c1ccc(N)c(Cl)c1)C(C)(C)C` (stereo not given in full): the Potency is 1.87 µM (active).

With `Cc1[nH]c(C=C2C(=O)Nc3ccc(S(=O)(=O)N(C)c4cccc(Cl)c4)cc32)c(C)c1C(=O)N1CCN(C)CC1`, the Potency was 18.7 µM (active).

On to `CCNC(=O)CCCC=CC[C@@H]1[C@H](C=CC(O)CCc2ccccc2)[C@@H](O)C[C@@H]1O` (stereo not given in full), for which the “viability” value was 95.5% (inactive).
